# Experimental data reported in PubChem BioAssay AID504333 (National Center for Advancing Translational Sciences (NCATS), 2011).
# Several values for one entry are separate records, joined by “and”; a condition that tells them apart may be missing. Identical values can stand only once. Hit rate of the full screen: of about 360,000 compounds, about 16,000 (4.4%) were called active. About 9% were inconclusive and are not listed. For the sample, actives were picked, then their nearest neighbours and some compounds at random. Unmarked numbers belong to inactive results. Calls come from the whole dose curve; as a rule, active = well fitted inhibition curve with a large enough effect; inconclusive = small, poorly fitted or top-dose-only effect; inactive = no such curve, though single readings can be large or run the other way.
# Molecular target: Bromodomain adjacent to zinc finger domain protein 2B (Homo sapiens) (UniProt Q9UIF8)
# Sequence (Q9UIF8 whole entry, looked up, the tested form may be a part): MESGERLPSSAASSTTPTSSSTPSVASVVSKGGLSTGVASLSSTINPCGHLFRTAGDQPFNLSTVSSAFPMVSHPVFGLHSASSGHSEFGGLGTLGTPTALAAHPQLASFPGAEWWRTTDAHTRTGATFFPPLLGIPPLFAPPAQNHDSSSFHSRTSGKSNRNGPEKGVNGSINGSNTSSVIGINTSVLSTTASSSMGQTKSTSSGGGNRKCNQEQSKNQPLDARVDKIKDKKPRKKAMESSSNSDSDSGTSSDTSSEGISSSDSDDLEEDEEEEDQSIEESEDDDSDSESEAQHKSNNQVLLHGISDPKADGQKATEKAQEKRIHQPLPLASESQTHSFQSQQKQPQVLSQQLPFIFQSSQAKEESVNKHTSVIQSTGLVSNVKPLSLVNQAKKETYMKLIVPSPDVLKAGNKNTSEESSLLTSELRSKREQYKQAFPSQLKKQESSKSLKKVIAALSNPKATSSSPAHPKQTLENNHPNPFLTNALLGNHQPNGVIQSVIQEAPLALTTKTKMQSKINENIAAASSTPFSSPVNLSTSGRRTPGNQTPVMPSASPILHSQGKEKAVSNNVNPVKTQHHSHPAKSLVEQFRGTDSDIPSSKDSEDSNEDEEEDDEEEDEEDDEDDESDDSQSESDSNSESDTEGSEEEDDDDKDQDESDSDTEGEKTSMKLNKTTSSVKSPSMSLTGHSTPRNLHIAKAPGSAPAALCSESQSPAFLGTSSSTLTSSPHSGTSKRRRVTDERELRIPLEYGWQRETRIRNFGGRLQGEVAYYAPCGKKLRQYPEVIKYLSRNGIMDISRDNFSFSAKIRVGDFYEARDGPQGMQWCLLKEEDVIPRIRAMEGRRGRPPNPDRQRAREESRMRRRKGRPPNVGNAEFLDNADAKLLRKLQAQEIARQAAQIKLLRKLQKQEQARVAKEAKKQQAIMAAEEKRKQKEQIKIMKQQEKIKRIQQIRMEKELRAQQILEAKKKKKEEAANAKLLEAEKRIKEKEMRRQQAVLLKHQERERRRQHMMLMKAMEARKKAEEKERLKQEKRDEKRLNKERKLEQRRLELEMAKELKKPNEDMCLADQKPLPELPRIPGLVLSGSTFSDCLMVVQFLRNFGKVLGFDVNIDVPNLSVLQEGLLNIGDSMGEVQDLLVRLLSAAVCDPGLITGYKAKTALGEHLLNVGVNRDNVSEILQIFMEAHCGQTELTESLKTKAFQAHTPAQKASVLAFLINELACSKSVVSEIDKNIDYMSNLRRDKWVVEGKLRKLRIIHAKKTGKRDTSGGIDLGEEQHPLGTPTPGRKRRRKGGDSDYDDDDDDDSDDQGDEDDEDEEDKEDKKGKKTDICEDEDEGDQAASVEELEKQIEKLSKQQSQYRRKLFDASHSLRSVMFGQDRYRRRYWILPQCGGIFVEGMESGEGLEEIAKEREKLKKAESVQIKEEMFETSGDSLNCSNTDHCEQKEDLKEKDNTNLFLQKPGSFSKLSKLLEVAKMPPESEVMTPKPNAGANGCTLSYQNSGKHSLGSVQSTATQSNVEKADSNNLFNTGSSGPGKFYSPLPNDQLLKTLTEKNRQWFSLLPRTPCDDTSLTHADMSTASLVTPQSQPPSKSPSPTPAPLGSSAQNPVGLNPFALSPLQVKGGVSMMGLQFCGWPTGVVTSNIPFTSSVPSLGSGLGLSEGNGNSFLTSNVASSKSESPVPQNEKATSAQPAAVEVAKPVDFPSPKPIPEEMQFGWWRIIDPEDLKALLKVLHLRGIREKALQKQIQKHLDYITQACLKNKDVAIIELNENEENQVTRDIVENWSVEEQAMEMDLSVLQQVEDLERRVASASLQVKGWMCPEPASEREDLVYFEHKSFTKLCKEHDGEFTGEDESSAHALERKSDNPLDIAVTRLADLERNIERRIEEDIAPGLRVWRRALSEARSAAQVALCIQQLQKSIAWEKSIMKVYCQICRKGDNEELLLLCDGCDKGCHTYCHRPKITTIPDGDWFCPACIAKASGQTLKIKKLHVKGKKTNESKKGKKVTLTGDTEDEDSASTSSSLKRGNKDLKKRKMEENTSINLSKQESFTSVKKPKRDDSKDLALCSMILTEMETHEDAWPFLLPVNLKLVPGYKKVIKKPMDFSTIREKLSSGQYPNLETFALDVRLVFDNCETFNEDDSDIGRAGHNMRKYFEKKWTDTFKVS
# Assay: qHTS Assay for Inhibitors of BAZ2B; note: nearly all actives have a fitted effect of over 60% in size
# Conditions: AlphaScreen BAZ2B-H3K14Ac peptide displacement; series mostly up to 114 µM; activity change, negative = inhibition: at the top concentration
# Description: BAZ2B (bromodomain adjacent to zinc finger domain, 2B) belongs to a family of ubiquitously expressed bromodomain containing proteins, which biological function has not yet been elucidated. […] The interaction of BAZ2B with ISWI mediated by the BAZ1 motif has recently been described. […] The protocol is based on the AlphaScreen (PerkinElmer) displacement assay developed by NCGC [5], but uses the peptide ligand Biot-H3K14Ac, a high affinity binding partner for BAZ2B, in an AlphaScreen format. Although AlphaScreen has significant advantages with its utility in a variety of epigenetic target assays, the primary screening data provided in this deposition should be used with caution due to the prevalence of screening artifacts. The top compound concentration tested was 110uM in this assay, which increases number of actives and potential artifacts. An AlphaScreen counterscreen is highly recommended to be run against any putative actives to eliminate non-specific artifacts. Alternatively, one can use other AlphaScreen assays in PubChem to filter out promiscuous hits. Eberharter, A. et al. ACF1 improves the effectiveness of nucleosome mobilization by ISWI through PHD-histone contacts. The EMBO journal 23, 4029-4039. 2004. PMID: 15457208 [2] Jones, M.H. et al. A novel family of bromodomain genes. Genomics 63, 40-45. 2000. PMID: 10662543 [3] Yasgar, et al. Compound Management for Quantitative High-Throughput Screening. JALA. 2008 Apr;13(2):79-89. PMID: 18496600 [4] Inglese, et al. Quantitative high-throughput screening: a titration-based approach that efficiently identifies biological activities in large chemical libraries. Proc Natl Acad Sci. 1;103(31):11473-8. 2006. PMID: 16864780 [5] Quinn et al. A chemiluminescence-based method for identification of histone lysine methyltransferase inhibitors. Mol Biosyst 6(5): 782-8. 2010. PMID: 20567762 [6] Baell,Holloway. New substructure filters for removal of pan assay interference compounds (PAINS) from screening libraries and for their exclusion in bioassays. J Med Chem. 53(7):2719-40. 2010. PMID: 20131845 NIH Molecular Libraries Probe Production Network [MLPCN] NIH Chemical Genomics Center [NCGC] Structural Genomics Consortium (SGC) NIH Grant: 5U54 MH084681-02
# To each well of a 1,536w plate, 2ul of BAZ2B protein (final 50nM) and 1ul biotinylated histone peptide acetylated at Lys14 [b-H3(5-23)K14Ac] (final 50nM) were added in 1x PBS buffer, pH 7.4, containing 0.01% Tween-20, using a nanoliter dispenser. Formation of a protein-peptide complex proceeded at room temperature for 30 min. A Kalypsys pin-tool was employed to transfer 23 nL of library compound solution in DMSO to each well. Following a 30 min incubation of the protein-peptide complex with compounds at room temperature, a mixture of 40 ug/mL each streptavidin-coated donor and nickel chelate acceptor AlphaScreen beads (final 10 ug/mL) were added in a 1ul dispense for a final volume of 4ul. A brief centrifugation followed (1000rpm, 1 min) and were then incubated protected from the light for 20 min at room temperature. Plates were read on an EnVision multilabel plate reader using the 1,536 plate HTS AlphaScreen aperture (excitation time 80 ms, measurement time 240 ms).
# % is set by controls: 0 for no effect and ±100 for the full control effect; potency is the fitted concentration of half-maximal effect.
SMILES,"activity change, negative = inhibition",Potency
CCOc1ccc(C(=O)Nc2ccc3nc4c(c(Nc5ccccc5OC)c3c2)CCCC4)cc1,–,17.8 µM (active)
O=C(CNCCC1=CCCCC1)Nc1ccccc1N1CCCCCC1,–,56.2 µM (active)
CCN1CCN(c2cc(C)c3cc(NC(=O)c4cc(Cl)ccc4OC)ccc3n2)CC1,-34%,–
COc1ccc(-c2noc(CSc3nc(C)cc(=O)[nH]3)n2)cc1OC,-17.2%,–
CN(C)CCOC1c2ccccc2-c2ccccc21,-16.4%,–
CCOc1ccc(CNC(=O)C2CCN(c3nnc(-n4cccc4CNc4ccc(C)cc4)s3)CC2)cc1OC,3.71%,–
Cc1cccc(S(=O)(=O)c2cn(Cc3ccccc3)c3cc(N4CCOCC4)c(F)cc3c2=O)c1,0.496%,–
CCc1ccccc1N1C(=O)CN(S(=O)(=O)CC)CC1(C)C(=O)NC1CCCCC1 (stereo not drawn),4.83%,–
Cc1ccc(-n2c3nc(=O)[nH]c(=O)c-3cc3c(Cl)cccc32)cc1,-1.36%,–
COc1ccccc1OCC(=O)OCc1cc(-c2ccco2)on1,12.1%,–
CCn1c(CN2CCC(C)CC2)nc2cc(NC(=O)c3ccccc3[N+](=O)[O-])ccc21,-27.8%,–
COc1cc(CN2CCC(C(N)=O)CC2)ccc1OCc1ccccc1,-14.9%,–
CCOc1ccc(OCC)c(NC(=O)c2cc(C)nc3c2c(C)nn3-c2cccc(Cl)c2C)c1,4.94% [at 57.1 µM],–
CC(NC(=O)CCc1cn(Cc2ccccc2Cl)c2ccccc12)c1ccccc1 (stereo not drawn),-5.03%,–
COc1ccc(/C(O)=C2/C(=O)C(=O)N(CCCN(C)C)C2c2ccccc2)cc1OC (stereo not drawn),6.91%,–
O=C1NN(c2ccccc2)C(=O)/C1=C/c1ccc(-c2cccc(C(=O)O)c2)o1,–,44.7 µM (active)
CCN1C(=S)N[C@@H](c2cccc(C(F)(F)F)c2)C(C(=O)OC)=C1C,–,50.1 µM (active)
O=C(CN1C(=O)COc2ccccc21)Nc1ccc(F)cc1,–,28.2 µM (active)
C#CCOCCOCCOCCNc1nc(N2CCN(C(=O)[C@H](CCCCN)n3cc(CCC(=O)O)nn3)CC2)nc(N2CCN(C(=O)[C@H](CCCCN)n3cc(CC(C)O)nn3)CC2)n1 (stereo partly drawn),3.58%,–
CCc1ccc(N(CC)C(=O)CCn2cnc3onc(-c4ccc(F)cc4)c3c2=O)cc1,-5.56% [at 57.1 µM],–
O=C(c1cccc(Cl)c1)N1CCN(CCc2ccncc2)CC1,-24.8%,–
COc1cccc(CNC(=O)c2ccc3c(c2)sc2nc(-c4cccc(OC)c4)cn23)c1,0.455%,–
CCc1ccc(CN(Cc2ccco2)C(=O)COc2ccc(Cl)c(C)c2)cc1,40.4%,–
C#CCOCCOCCOCCNc1nc(N2CCN(C(=O)[C@H](CCC(=O)O)n3cc(C(N)CO)nn3)CC2)nc(N2CCN(C(=O)[C@H](CCCCN)n3cc(C(N)CC(C)C)nn3)CC2)n1 (stereo partly drawn),–,44.7 µM (active)
COc1ccc(OC)c(-c2nc(C(N)=O)c3c(n2)n(-c2ccc4c(c2)OCO4)c(=O)n3C)c1,-5.87%,–

SMILES,"activity change, negative = inhibition",Potency
CCc1ccc(S(=O)(=O)n2ccnc2)cc1,-13.1%,–
CCOC(=O)c1c(C)[nH]c(C)c1S(=O)(=O)N1CCCC(C(=O)NCc2ccccc2Cl)C1 (stereo not drawn),-21.1%,–
Cn1c(C(=O)Nc2cccc(C(F)(F)F)c2)cc2c(=O)n3ccccc3nc21,-12.8%,–
Cc1cc2nc(C)n(CCCNC(=O)Nc3ccccc3)c2cc1C,5.12%,–
Cc1ccc(N(CC(=O)NCC(C)c2ccccc2)S(=O)(=O)N(C)C)cc1 (stereo not drawn),3.62%,–
Cc1csc2nc(COC(=O)c3ccc(NC(=O)COc4ccccc4F)cc3)cc(=O)n12,2.08%,–
Cc1c(-c2cccc(NC(=O)C(C)(C)C)c2)nc2ncccn12,6.49%,–
CN(C(=O)COC(=O)c1nc(Cl)ccc1Cl)C1CCS(=O)(=O)C1 (stereo not drawn),0.742%,–
COc1cc(OC)c(NC(=O)c2cnc(N3CCCC3)nc2C)cc1Cl,-6.13%,–
COc1cc2ccccc2cc1C(=O)Nc1nc(C)c(C(C)=O)s1,6.28%,–
COc1ccc(C2=CC(c3ccccc3Cl)n3nc(-c4ccc(Cl)cc4)nc3N2)cc1 (stereo not drawn),-5.56%,–
COc1ccccc1Nc1nc(N)nc(CSC(=S)N2CCOCC2)n1,-23.7%,–
CCOc1ccc(C(=O)N2CCN(CCc3ccccn3)CC2)cc1,-16.1%,–
Cc1ccc(OCC(=O)Nc2ccc(N3CCN(C(=O)c4ccco4)CC3)cc2)c(C)c1,–,31.6 µM (active)
COc1cccc(-c2nnc(SCC(=O)N3CCC(C)CC3)o2)c1,2.96%,–
Cc1ccc(S(=O)(=O)N2CCN(Cc3cccc(C)c3O)CC2)cc1,11.2%,–
Fc1ccc(Br)cc1/C=N/n1cnnc1,-0.0547%,–
Cc1ccc(COc2ccc(/C=N/NC(=O)CN3CCCCC3)cc2)cc1,-21.8%,–
C/C(=C/c1ccccc1)C(=O)N1CCN(c2ccccc2)CC1,–,56.2 µM (active)
Cc1ccccc1NC(=O)Nc1ccccc1N1CCCCC1,-6.52%,–
O=C(Nc1nc(-c2ccco2)c(-c2ccco2)s1)c1ccco1,–,44.7 µM (active)
Cc1oc2cc(Br)c(O)c(Br)c2c1C(=O)c1ccccc1,-15.4%,–
CC(C)c1ccc(C2C(C(=O)c3ccco3)=C(O)C(=O)N2CC2CCCO2)cc1 (stereo not drawn),-25.4%,–
COc1cccc(C(=O)NC(=O)Nc2ccc(-c3cc(C(F)(F)F)nn3-c3ccccc3)cc2)c1,-9.64%,–
COc1ccc(-c2oc3ncn(Cc4ccco4)c(=N)c3c2-c2ccc(OC)cc2)cc1,–,28.2 µM (active)

SMILES,"activity change, negative = inhibition",Potency
CCOc1ccc(S(=O)(=O)NCCCn2ccnc2)cc1NC(C)=O,-8.46%,–
CCC(=O)N1N=C(c2ccc(OC)cc2)CC1c1cn(-c2ccccc2)nc1-c1cccs1 (stereo not drawn),-5.53%,–
Cc1ccn2c(=O)nc(SCC(=O)NCc3ccc4c(c3)OCO4)nc2c1,–,56.2 µM (active)
Cc1ccccc1NC(=O)Cn1c(=O)n(CC2CCC(C(=O)NCCc3ccccc3)CC2)c(=O)c2ccccc21 (stereo not drawn),-1.6%,–
CC(C)c1cc(CN2CCOCC2)cc(C(C)C)c1O,-16.3%,–
CC1CCCCN1CC(=O)N1CCCc2c1c(=O)oc1ccc(OCc3ccccc3)cc21 (stereo not drawn),-34%,–
Oc1c(Br)cccc1/C=N/Nc1c(F)c(F)c(F)c(F)c1F,-1.1%,–
CCOc1ccc(-n2c(SCC(=O)NCc3ccccc3)nc3n[nH]c(C)c3c2=N)cc1,-0.2%,–
COc1cccc(OCCCN2CCCCCC2)c1,–,56.2 µM (active)
Cc1ccc(NC(=O)C2CCN(S(=O)(=O)c3cc(-c4noc(C)n4)ccc3C)CC2)c(C)c1,-7.07%,–
Cc1csc(NC(=O)C2=COCCO2)n1,11.9%,–
O=C(CSc1oc(-c2ccco2)nc1S(=O)(=O)c1ccccc1)c1ccc(Cl)cc1,-11.8%,–
Cc1ccc(C2=N/C(=C\c3ccc(OS(=O)(=O)c4ccc(C)cc4)cc3)C(=O)O2)cc1,-4%,–
COc1ccc2c(c1)c(N1CCCC1=O)c(C(=O)Nc1ccccc1C(F)(F)F)n2C,-13.3%,–
Cc1cc2oc(C(=O)N(Cc3ccc(Cl)cc3)Cc3ccco3)c(C)c2cc1Cl,-4.19%,–
Cc1sc2nc(CSCC(=O)NC3CCCCC3)[nH]c(=O)c2c1C,9.45%,–
Cc1cccc(Cn2cnc3c(N)c(C)c(C)cc32)c1,–,56.2 µM (active)
O=C(CSc1nnc(-c2ccncc2)n1-c1ccccc1)Nc1ccc(Cl)c(Cl)c1,2.59%,–
Brc1ccc2c(c1)NC(c1cccnc1)=NC(c1ccccc1)=N2,-2.3%,–
COc1ccc(C)cc1N(CC(=O)N1CCC(C)CC1)S(=O)(=O)c1ccc(C)cc1,-0.594%,–
Cc1cccc(-c2nnc(SCC(=O)N3CCCc4ccccc43)o2)c1,2.41%,–
Cc1sc2ncn(CC(=O)N3CCN(c4ccc(F)cc4)CC3)c(=O)c2c1S(=O)(=O)N1CCN(c2ncccn2)CC1,-11.3%,–
Cc1ccc(-n2c(=O)c3cccnc3n2CC(=O)NCc2ccc(F)cc2)cc1C,11.3%,–
Cc1ccc(N2CC(C(=O)Nc3ccc(N(C)C)cc3)CC2=O)cc1Cl (stereo not drawn),-13%,–
Cc1ccc(C(C)C)cc1OCC(=O)Nc1ccccc1N1CCCC1,-23.2%,–

SMILES,"activity change, negative = inhibition",Potency
C[C@]1(C(=O)NCCc2c[nH]c3ccccc23)C=C[C@@H](Cc2ccccc2)N1C(=O)c1ccccc1,–,79.4 µM (active)
O=C(c1cc(-c2ccco2)nc2ccccc12)N(Cc1nnc(-c2ccc(Cl)cc2)o1)C1CC1,1.6%,–
CC(=O)c1cc(C#N)c(SCC(=O)Nc2nccs2)nc1C,-15.2%,–
CCOC(=O)c1c(C)[nH]c(CCC(=O)NCCCN2CCN(c3cc(C)ccc3C)CC2)c1C,-32.7%,–
COc1ccc(S(=O)(=O)c2c(Nc3ccc(C)cc3)sc(C(=O)c3ccc(C)cc3)c2N)cc1,-14.2%,–
O=C(Cc1ccc(S(=O)(=O)N2CCCC2)s1)NC1CCCCCC1,–,50.1 µM (active)
COc1ccc(N(Cc2ccc(N(C)C)cc2)C(=O)c2ccc(S(C)(=O)=O)cc2)cc1,–,39.8 µM (active)
COc1ccccc1C(c1nnnn1CC1CCCO1)N1CCN(c2ccccc2)CC1 (stereo not drawn),–,56.2 µM (active)
COc1ccc(-c2nc(SCC(=O)N3CCCC3)n[nH]2)cc1,4.84%,–
Cc1oc2ccc(O)c(CN3CCOCC3)c2c1C(=O)Nc1cccc(Cl)c1C,-1.42%,–
COc1ccccc1OCCOc1ccc(/C=C2\C(=N)N3N=C(C)SC3=NC2=O)cc1,-25.9%,–
O=C(COc1ccc(Cl)cc1Cl)N/N=C/c1ccccn1,16.5%,–
COc1ccc(-c2nc3ccccc3c(=O)n2CCc2ccc(O)cc2)cc1,-7.15%,–
O=c1[nH]c(=S)[nH]c2[nH]c(=S)[nH]c12,–,28.2 µM (active) and 22.4 µM (active)
Cc1cc(C)cc(NC(=O)CSc2nc3nccnc3c(=O)n2CCc2c[nH]c3ccccc23)c1,-12.2%,–
CCC(=O)N1CCc2cc(Br)cc(S(=O)(=O)CCC(=O)NCCc3ccc(OC)c(OC)c3)c21,27%,–
O=[N+]([O-])c1cccc(/C=N/Nc2ncc(Br)cn2)c1,10.5%,–
COc1ccnc(Oc2ccccc2)c1-c1ncn[nH]1,1.04%,–
O=S(=O)(c1ccc(F)cc1)N1CCN(Cc2ccccc2C(F)(F)F)CC1,–,28.2 µM (active)
Cc1ccccc1-c1nc(SCC(=O)N(C)c2ccccc2)c2c(=O)n(C)c(=O)n(C)c2n1,2.53%,–
O=S(=O)(c1cccs1)N1CCN(Cc2ccccc2)CC1,4.84%,–
Cc1nc(SCCOc2ccc(Cl)cc2)[nH]c(=O)c1Cc1ccccc1,0.0225%,–
NS(=O)(=O)c1ccc(CNC(=O)c2cnccn2)cc1,-0.375%,–
